About 7,900 targets were measured; listed, in parts, are those with a hit and a random draw of the rest. About 0.6% of all pairs of compound and target were hits. Unmarked numbers belong to inactive results.
Tests used:
Assay in all cases: log2 fold change, soluble protein after heating vs DMSO (PISA); higher = thermal stabilisation; K562 cells, 10 uM, 30 min; active = over 0.2 and 3.5 SD of the protein, either way, in both replicates (recomputed)
[1] = compound: COC1=CC=C(C=C1)CN2C=CC3=C2C=C(C=C3)C(=O)NO
How it was run: (§1)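 Quantification of soluble protein used TMTpro 16plex LC-MS/MS, with channel sums equalised. Samples were the supernatant after 21,000xg for 90 min of pooled aliquots from K562 cells (2×10^6 cells/mL) treated with 10 μM compound for 30 min, heated for 3 min over 48°C-58°C, and extracted in PBS with 0.5% NP-40 at 4°C. Values, from duplicates, describe thermal stability against control samples on a log2 fold-change scale.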

filanesib = compound: CON(C)C(=O)N1N=C(c2cc(F)ccc2F)S[C@@]1(CCCN)c1ccccc1 [filanesib]
How it was run: as §1

zotarolimus = compound: CO[C@H]1C[C@@H]2CC[C@@H](C)[C@@](O)(O2)C(=O)C(=O)N2CCCC[C@H]2C(=O)O[C@H]([C@H](C)C[C@@H]2CC[C@H](n3cnnn3)[C@H](OC)C2)CC(=O)[C@H](C)/C=C(\C)[C@@H](O)[C@@H](OC)C(=O)[C@H](C)C[C@H](C)/C=C/C=C/C=C/1C [zotarolimus]
How it was run: as §1

idasanutlin = compound: COc1cc(C(=O)O)ccc1NC(=O)[C@@H]1N[C@@H](CC(C)(C)C)[C@](C#N)(c2ccc(Cl)cc2F)[C@H]1c1cccc(Cl)c1F [idasanutlin]
How it was run: as §1

alisertib = compound: COc1cc(Nc2ncc3c(n2)-c2ccc(Cl)cc2C(c2c(F)cccc2OC)=NC3)ccc1C(=O)O [alisertib]
How it was run: as §1

[2] = compound: COc1cc2nc(-c3cc(F)ccc3O)nc(N[C@@H]3CNC[C@H]3C(C)(C)O)c2cc1OC
How it was run: as §1

gefitinib = compound: COc1cc2ncnc(Nc3ccc(F)c(Cl)c3)c2cc1OCCCN1CCOCC1 [gefitinib]
How it was run: as §1

[3] = compound: COc1cccc2cc(-c3nc([C@H]4CC[C@H](C(=O)O)CC4)n4ncnc(N)c34)[nH]c12
How it was run: as §1

lapatinib = compound: CS(=O)(=O)CCNCc1ccc(-c2ccc3ncnc(Nc4ccc(OCc5cccc(F)c5)c(Cl)c4)c3c2)o1 [lapatinib]
How it was run: as §1

pictilisib = compound: CS(=O)(=O)N1CCN(Cc2cc3nc(-c4cccc5[nH]ncc45)nc(N4CCOCC4)c3s2)CC1 [pictilisib]
How it was run: as §1

Chain of UniProt Q9BRA0 (Q9BRA0 whole entry, looked up): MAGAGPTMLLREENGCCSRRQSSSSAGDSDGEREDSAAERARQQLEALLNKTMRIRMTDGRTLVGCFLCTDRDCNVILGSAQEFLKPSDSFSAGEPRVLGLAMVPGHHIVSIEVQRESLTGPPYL
Chain of UniProt P52948 (P52948 whole entry, looked up): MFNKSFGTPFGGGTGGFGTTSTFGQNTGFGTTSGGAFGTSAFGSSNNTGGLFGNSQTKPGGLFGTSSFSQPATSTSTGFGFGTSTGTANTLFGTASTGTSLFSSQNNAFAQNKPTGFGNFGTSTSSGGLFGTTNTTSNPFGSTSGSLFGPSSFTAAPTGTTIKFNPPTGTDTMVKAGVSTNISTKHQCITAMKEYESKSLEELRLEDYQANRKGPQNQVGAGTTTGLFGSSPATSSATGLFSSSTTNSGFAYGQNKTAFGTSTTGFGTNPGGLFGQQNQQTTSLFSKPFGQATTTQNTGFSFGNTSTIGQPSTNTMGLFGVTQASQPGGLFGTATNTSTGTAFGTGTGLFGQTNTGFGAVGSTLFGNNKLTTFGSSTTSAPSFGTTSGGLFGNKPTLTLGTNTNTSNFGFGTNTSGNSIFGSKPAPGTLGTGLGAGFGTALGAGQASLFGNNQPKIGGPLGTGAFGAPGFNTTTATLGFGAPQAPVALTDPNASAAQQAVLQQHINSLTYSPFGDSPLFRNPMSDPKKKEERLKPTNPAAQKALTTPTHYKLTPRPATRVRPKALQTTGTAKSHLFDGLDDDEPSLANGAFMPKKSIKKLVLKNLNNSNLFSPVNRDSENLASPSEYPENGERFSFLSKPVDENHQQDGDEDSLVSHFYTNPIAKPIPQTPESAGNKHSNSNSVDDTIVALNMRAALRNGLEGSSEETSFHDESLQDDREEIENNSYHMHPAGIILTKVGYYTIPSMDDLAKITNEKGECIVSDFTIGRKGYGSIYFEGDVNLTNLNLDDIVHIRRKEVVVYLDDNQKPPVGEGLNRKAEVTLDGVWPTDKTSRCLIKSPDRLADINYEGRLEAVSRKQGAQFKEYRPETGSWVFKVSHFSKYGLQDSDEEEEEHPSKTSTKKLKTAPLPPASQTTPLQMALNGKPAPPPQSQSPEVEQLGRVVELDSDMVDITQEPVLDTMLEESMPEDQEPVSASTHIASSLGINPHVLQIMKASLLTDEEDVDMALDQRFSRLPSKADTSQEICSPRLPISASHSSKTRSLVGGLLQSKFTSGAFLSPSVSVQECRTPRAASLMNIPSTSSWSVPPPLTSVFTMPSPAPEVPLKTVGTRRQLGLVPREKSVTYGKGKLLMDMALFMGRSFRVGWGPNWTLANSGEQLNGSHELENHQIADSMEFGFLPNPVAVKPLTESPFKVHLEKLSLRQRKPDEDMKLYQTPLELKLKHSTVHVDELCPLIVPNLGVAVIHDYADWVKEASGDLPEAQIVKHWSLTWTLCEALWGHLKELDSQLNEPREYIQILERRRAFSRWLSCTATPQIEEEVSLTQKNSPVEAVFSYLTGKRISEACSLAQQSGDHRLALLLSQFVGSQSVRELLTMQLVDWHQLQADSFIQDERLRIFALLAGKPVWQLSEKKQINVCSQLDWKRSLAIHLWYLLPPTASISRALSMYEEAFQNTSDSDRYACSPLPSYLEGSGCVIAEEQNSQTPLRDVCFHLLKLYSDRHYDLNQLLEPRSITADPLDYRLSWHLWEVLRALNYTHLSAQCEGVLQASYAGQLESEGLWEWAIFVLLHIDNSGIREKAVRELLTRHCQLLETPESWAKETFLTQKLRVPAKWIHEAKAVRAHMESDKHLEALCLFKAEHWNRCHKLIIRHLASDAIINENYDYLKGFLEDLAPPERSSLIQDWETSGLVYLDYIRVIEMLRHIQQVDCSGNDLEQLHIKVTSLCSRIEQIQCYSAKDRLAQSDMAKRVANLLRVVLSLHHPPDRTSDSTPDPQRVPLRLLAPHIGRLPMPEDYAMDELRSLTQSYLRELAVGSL
Chain of UniProt Q13423 (Q13423 whole entry, looked up): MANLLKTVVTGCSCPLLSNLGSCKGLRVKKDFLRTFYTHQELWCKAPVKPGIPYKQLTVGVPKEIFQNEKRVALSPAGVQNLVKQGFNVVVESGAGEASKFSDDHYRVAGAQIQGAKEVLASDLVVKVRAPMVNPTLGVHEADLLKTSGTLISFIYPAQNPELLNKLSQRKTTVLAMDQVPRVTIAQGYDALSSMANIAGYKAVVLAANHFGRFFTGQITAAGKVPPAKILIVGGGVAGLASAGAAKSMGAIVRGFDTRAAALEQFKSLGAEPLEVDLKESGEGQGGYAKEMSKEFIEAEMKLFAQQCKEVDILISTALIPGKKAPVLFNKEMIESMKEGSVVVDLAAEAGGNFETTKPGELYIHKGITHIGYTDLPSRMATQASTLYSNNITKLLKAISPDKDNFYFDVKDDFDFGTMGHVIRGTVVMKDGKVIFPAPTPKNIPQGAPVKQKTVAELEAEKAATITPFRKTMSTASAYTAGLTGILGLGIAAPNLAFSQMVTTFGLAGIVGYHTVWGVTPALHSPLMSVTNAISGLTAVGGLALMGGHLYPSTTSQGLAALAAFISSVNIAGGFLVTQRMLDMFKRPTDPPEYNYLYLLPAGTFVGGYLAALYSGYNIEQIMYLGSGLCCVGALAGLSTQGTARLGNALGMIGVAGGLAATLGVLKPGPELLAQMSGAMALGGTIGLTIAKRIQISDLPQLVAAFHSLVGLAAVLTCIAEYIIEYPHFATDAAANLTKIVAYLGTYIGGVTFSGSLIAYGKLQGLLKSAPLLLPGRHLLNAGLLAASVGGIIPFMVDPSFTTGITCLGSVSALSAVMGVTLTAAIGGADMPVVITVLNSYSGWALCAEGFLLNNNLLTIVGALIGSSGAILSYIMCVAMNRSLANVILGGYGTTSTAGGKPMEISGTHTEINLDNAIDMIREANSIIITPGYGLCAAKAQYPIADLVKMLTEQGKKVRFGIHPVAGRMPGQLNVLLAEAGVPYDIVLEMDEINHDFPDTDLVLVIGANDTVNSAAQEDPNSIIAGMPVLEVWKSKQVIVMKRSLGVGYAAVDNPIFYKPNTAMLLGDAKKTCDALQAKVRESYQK
Chain of UniProt P68402 (P68402 whole entry, looked up): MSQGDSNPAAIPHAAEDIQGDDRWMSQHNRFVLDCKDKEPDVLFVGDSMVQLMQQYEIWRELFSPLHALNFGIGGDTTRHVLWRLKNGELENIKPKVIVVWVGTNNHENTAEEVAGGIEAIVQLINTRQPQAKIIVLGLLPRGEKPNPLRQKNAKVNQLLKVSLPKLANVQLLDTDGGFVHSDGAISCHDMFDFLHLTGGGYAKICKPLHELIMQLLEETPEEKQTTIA
Chain of UniProt P03905 (P03905 whole entry, looked up): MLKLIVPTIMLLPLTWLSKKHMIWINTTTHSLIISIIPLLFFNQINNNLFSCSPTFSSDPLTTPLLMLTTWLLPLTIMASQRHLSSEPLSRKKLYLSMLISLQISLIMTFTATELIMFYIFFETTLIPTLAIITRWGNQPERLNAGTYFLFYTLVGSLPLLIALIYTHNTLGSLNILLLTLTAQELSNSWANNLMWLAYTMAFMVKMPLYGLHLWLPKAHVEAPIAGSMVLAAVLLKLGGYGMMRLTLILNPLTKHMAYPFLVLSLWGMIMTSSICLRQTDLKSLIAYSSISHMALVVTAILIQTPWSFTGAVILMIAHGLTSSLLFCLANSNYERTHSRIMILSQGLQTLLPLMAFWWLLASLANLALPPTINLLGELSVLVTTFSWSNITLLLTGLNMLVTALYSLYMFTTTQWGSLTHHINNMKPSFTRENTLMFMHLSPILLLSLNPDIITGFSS
Chain of UniProt O75030 (O75030 whole entry, looked up): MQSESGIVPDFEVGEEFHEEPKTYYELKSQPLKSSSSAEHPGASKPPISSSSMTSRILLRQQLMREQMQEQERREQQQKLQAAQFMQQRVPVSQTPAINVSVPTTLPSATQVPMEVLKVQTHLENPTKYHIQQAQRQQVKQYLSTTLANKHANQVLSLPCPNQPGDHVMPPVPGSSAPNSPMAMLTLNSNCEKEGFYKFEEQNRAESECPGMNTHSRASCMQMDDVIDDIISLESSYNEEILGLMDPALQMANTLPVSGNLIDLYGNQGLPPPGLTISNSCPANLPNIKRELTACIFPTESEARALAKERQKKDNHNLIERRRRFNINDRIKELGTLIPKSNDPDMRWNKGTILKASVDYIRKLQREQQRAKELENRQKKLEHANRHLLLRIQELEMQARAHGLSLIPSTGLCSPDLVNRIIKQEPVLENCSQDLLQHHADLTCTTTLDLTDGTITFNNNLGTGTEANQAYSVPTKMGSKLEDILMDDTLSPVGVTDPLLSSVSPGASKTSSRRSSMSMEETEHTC
Chain of UniProt P51948 (P51948 whole entry, looked up): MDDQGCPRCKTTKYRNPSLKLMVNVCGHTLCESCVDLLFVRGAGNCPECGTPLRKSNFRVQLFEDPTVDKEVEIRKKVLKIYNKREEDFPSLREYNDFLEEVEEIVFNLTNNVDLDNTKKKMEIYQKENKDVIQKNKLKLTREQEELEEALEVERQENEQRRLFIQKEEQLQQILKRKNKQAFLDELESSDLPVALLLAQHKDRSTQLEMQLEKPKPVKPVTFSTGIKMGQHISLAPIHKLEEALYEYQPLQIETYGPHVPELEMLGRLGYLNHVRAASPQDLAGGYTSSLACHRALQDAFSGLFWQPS
Chain of UniProt O95182 (O95182 whole entry, looked up): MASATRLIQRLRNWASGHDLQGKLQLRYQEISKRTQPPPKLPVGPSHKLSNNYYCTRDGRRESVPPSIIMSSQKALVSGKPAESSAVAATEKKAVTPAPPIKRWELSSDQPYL
Chain of UniProt Q9NR45 (Q9NR45 whole entry, looked up): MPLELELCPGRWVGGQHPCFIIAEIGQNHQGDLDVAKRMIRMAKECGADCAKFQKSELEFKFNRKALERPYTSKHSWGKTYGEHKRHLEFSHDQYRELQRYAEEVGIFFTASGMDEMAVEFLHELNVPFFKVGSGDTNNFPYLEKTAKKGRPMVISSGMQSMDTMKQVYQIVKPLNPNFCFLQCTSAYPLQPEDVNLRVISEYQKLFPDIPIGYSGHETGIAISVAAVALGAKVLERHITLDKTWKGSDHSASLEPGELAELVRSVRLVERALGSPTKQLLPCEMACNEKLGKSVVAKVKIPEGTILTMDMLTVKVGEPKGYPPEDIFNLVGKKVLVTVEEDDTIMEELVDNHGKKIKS

Target | log2 fold change [1] | log2 fold change (filanesib) | log2 fold change (zotarolimus) | log2 fold change (idasanutlin) | log2 fold change (alisertib) | log2 fold change [2] | log2 fold change (gefitinib) | log2 fold change [3] | log2 fold change (lapatinib) | log2 fold change (pictilisib)
NELFB isoform 2 (UniProt Q8WX92) | 0.01 | 0.046 | 0.019 | -0.026 | -0.007 | 0.085 | -0.006 | -0.02 | -0.029 | 0.141
NTMT1 (UniProt Q9BV86) | -0.455 (active) | -0.055 | 0.091 | -0.121 | -0.043 | 0.085 | 0.062 | -0.027 | -0.001 | 0.092
NACC1 (UniProt Q96RE7) | 0.009 | -0.116 | 0.103 | 0.02 | 0.016 | -0.198 | 0.021 | 0.024 | -0.031 | -0.034
MON2 isoform 5 (UniProt Q7Z3U7) | -0.003 | -0.017 | 0.101 | -0.147 | 0.046 | 0.091 | 0.039 | -0.004 | 0.036 | 0.048
NUP98 (UniProt P52948) | -0.003 | 0.045 | 0.009 | 0.061 | 0.007 | 0.047 | 0.026 | -0.057 | 0.02 | 0.027
MSH6 (UniProt P52701) | 0.09 | -0.154 | 0.088 | -0.003 | 0.75 | -0.017 | 0.068 | -0.04 | 0.008 | -0.026
NDUFA7 (UniProt O95182) | 0.003 | -0.072 | 0.005 | -0.197 | -0.042 | -0.147 | -0.178 | 0.013 | -0.002 | -0.007
MSL1 (UniProt Q68DK7) | -0.163 | -0.013 | – | -0.113 | -0.081 | 0.275 | 0.04 | -0.012 | -0.117 | 0.197
MT-ND4 (UniProt P03905) | -0.021 | -0.009 | -0.069 | -0.147 | -0.02 | -0.088 | 0.003 | 0.046 | 0.013 | -0.214
NFYC (UniProt Q13952) | -0.026 | -0.023 | 0.004 | -0.065 | -0.036 | 0.017 | -0.018 | 0.127 | 0.033 | 0.092
PAFAH1B2 (UniProt P68402) | 0.044 | -0.074 | 0.007 | 0.082 | 0.02 | -0.071 | 0.086 | 0.033 | 0.029 | -0.28
MPHOSPH10 (UniProt O00566) | -0.139 | 0.561 (active) | 0.053 | 0.271 | -0.061 | -0.166 | 0.026 | -0.031 | 0.174 | -0.105
MTFR1L (UniProt Q9H019) | 0.036 | -0.09 | 0.037 | -0.04 | – | -0.111 | 0.083 | – | 0.044 | 0.011
MITF (UniProt O75030) | 0.122 | 0.106 | – | -0.042 | 0.008 | – | -0.13 | 0 | – | -0.397
MRPS26 (UniProt Q9BYN8) | -0.039 | 0.09 | 0.04 | -0.145 | -0.078 | 0.041 | – | 0.072 | 0.074 | -0.155
OPHN1 (UniProt O60890) | -0.261 | -0.004 | -0.049 | -0.015 | -0.036 | – | -0.002 | 0.04 | – | 0.242
NAA38 isoform 2 (UniProt Q9BRA0) | 0.033 | -0.014 | 0.001 | -0.045 | 0.044 | -0.005 | 0.02 | 0.052 | 0.062 | 0.023
NEDD4L (UniProt Q96PU5) | -0.027 | 0.095 | 0.032 | -0.018 | -0.114 | 0.086 | -0.031 | 0.027 | -0.025 | -0.035
NANS (UniProt Q9NR45) | -0.11 | -0.115 | 0.017 | -0.045 | -0.008 | -0.017 | -0.057 | -0.017 | -0.005 | -0.018
NR2C2AP isoform 2 (UniProt Q86WQ0) | 0.101 | 0.01 | -0.014 | -0.062 | -0.066 | -0.034 | -0.01 | 0.093 | -0.011 | 0.08
PAK1 isoform 2 (UniProt Q13153) | 0.178 | 0.04 | 0.003 | -0.155 | 0.086 | -0.007 | -0.025 | -0.098 | -0.015 | 0.183
MPHOSPH8 isoform 2 (UniProt Q99549) | -0.002 | 0.128 | -0.191 | 0.062 | -0.016 | 0.032 | – | 0.125 | 0.024 | –
MOV10 (UniProt Q9HCE1) | -0.048 | 0.155 | -0.005 | 0.071 | -0.073 | -0.021 | 0.002 | -0.1 | 0.073 | -0.048
NNT (UniProt Q13423) | -0.008 | -0.08 | 0.015 | -0.076 | -0.041 | 0.037 | 0.016 | 0.031 | -0.031 | -0.01
P4HA2 (UniProt O15460) | -0.109 | 0.078 | 0.026 | – | 0.011 | -0.139 | 0.006 | -0.11 | 0.075 | -0.003
NA, A0A2R8Y3M9 | -0.086 | 0.079 | -0.419 | 0.279 | – | -0.123 | -0.168 | – | -0.037 | -0.35
MNAT1 (UniProt P51948) | -0.025 | 0.073 | 0.011 | 0.021 | -0.047 | -0.04 | -0.039 | 0.036 | 0.009 | -0.016
NSMCE2 (UniProt Q96MF7) | -0.029 | 0.045 | 0.018 | 0.027 | -0.076 | 0.018 | -0.009 | -0.018 | 0.023 | -0.233 (active)
NR2C2 isoform 2 (UniProt P49116) | 0.026 | 0.019 | 0.055 | 0.041 | -0.173 | 0.028 | -0.052 | 0.084 | -0.004 | 0.019
OTUD4 (UniProt Q01804) | -0.122 | 0.182 | 0.022 | 0.063 | -0.106 | -0.062 | 0.039 | 0.013 | 0.095 | -0.025
